Hit rate of the full screen: of about 220,000 compounds, about 910 (0.41%) were called active. This is one part of a sample in which actives are shown more often than they occur. Potency and affinity values are given separately. Unmarked numbers belong to inactive results.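 How the source made its calls: active means primary inhibition above the hit cutoff, then over 50% inhibition at one or more dose response concentrations (cut at about 23% in these data, passing the limit was not always enough); inconclusive means conflicting primary data, or primary hits not chosen for dose response; inactive means low primary inhibition, or under 50% at every dose.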
Target: Aminopeptidase N (Plasmodium falciparum (isolate 3D7)) (UniProt O96935)
Experiment: P. falciparum M1AAP inhibitors, biochemical, fluorogenic H-Leu-NHMec substrate, 1536-well (AID 1445);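 further: plate controls were DMSO full reaction for no effect and no enzyme background for full effect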
Conditions: recombinant M1AAP, H-Leu-NHMec fluorogenic kinetic assay; at 30 µM, stronger effect = higher value unless noted

Aminopeptidase N (Plasmodium falciparum (isolate 3D7)), sequence (O96935 whole entry, looked up): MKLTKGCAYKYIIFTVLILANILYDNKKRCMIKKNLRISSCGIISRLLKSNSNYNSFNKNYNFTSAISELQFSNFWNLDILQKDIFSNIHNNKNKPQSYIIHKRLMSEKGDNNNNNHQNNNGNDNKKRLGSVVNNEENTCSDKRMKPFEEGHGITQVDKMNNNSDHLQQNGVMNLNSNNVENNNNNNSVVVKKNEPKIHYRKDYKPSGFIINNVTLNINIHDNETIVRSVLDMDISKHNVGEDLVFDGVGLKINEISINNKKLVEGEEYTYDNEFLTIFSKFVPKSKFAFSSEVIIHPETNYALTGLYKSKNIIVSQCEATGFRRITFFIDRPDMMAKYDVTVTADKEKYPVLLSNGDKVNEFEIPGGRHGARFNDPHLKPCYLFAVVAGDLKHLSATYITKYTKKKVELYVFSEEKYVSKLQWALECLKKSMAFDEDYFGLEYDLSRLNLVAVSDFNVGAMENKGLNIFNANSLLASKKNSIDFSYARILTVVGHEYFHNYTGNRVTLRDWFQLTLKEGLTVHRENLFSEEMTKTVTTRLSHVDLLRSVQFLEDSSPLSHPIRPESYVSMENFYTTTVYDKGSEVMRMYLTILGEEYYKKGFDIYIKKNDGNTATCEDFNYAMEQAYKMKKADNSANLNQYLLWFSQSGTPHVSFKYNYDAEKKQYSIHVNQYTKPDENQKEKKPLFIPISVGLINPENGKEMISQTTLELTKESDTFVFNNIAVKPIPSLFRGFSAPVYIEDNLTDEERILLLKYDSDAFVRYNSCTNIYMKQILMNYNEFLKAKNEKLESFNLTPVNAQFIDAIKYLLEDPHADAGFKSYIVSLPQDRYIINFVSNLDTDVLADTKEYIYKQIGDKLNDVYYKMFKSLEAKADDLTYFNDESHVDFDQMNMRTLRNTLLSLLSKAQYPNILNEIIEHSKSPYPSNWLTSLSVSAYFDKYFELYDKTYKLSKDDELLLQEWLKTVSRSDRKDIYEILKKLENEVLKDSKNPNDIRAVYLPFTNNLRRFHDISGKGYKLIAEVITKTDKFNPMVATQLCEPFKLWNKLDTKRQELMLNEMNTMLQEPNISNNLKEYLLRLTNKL

| SMILES | inhibition |
| --- | --- |
| COc1cc(OC)cc(C(=O)NC(=S)NCc2ccco2)c1 | 5.49% |
| Cc1ccc(C(=O)N2CCN(c3ccc(NC(=O)c4cccnc4)cc3)CC2)cc1 | 25.7% (active) |
| CCN(CC)c1ccc(NC(=O)c2cccnc2)c(C)c1 | 3.17% |
| O=c1c2cc(NC(=S)NC3CC3)ccc2nc2n1CCCCC2 | -0.67% |
| Cc1nnc2sc(-c3ccccn3)nn12 | -1.47% |
| O=C(NN1C(=O)C2C3C=CC(O3)C2C1=O)c1cccc(O)c1 (stereo not drawn) | 6.69% |
| C=CCN1C(=O)N/C(=C/c2ccccc2OCC(=O)Nc2ccc(F)cc2)C1=O | 6.37% |
| O=C(CCCCn1c(=O)[nH]c2ccsc2c1=O)NCC1CCCO1 (stereo not drawn) | -2.47% |
| CN(C)c1ccc(CNn2cnnc2SCc2ccccc2F)cc1 | 3.42% |
| COc1ccc(C=O)cc1CSc1nnc(COc2cccc3cccnc23)o1 | 3.48% |
| COc1cc(/C=C(/C#N)c2nc(-c3cc4ccccc4oc3=O)cs2)cc([N+](=O)[O-])c1O | 11% |
| CC(=O)Oc1cc2oc(=O)c3c(c2cc1Cl)CCC3 | 38.1% |
| O=C(O)CSc1cc(NS(=O)(=O)c2cccc([N+](=O)[O-])c2)c2ccccc2c1O | 19.8% |
| CCC(=O)c1ccc(N2CCN(S(=O)(=O)c3ccccc3)CC2)c(F)c1 | -2.32% |
| COc1cc(C2c3c(-c4ccccc4)n[nH]c3C(=O)N2c2ccc(C(=O)O)cc2)ccc1O (stereo not drawn) | 14.8% |
| CCCC1=[N+](CC(=O)c2ccccc2)CCn2c(C)ccc21 | 8.08% |
| Cc1ccc(-c2[nH]ncc2/C=C(\C#N)C(=O)NC2CCCCC2)cc1 | 24.9% (active) |
| C=CCN(C#N)c1nc(OC)nc(N2CCCC2)n1 | -0.65% |
| CC(C)CC1C(C#N)=C(N)Oc2n[nH]c(-c3cccs3)c21 (stereo not drawn) | -0.26% |
| Cc1cccc(NC(=S)NCCc2ccc3c(c2)OCCO3)c1C | 0.53% |
| N#Cc1cc2c(N)c(C(=O)Nc3ccccc3)sc2nc1N | -0.33% |

| SMILES | inhibition |
| --- | --- |
| C=CCc1c(C)nc2c(C)cccc2c1SC(=N)N | 1.57% |
| Cc1ccc2[nH]c(=O)c(CNC(C)C)cc2c1 | 11.4% |
| NC(=NCCc1c[nH]c2ccccc12)NC(=O)c1ccc(Cl)cc1 | 2.62% |
| CC(=O)Nc1ccccc1-c1nc2ccc(C(=O)N3CCN(c4cccc(C)c4)C(C)C3)cc2[nH]c1=O (stereo not drawn) | 6.05% |
| CCC(C)(C)NC(=O)CN(Cc1ccccc1Cl)C(=O)CCC(=O)Nc1cc(C)ccn1 | 1.69% |
| Cc1ccc(C2Nc3ccc4ccccc4c3C3=C2C(=O)CC(C)(C)C3)o1 (stereo not drawn) | 16% |
| CCOc1ccc(/C=C2\SC(=S)N(CCC(=O)O)C2=O)cc1 | 1.74% |
| COCc1cc(C)n(CC(=O)Nc2ccc(Cl)cc2Cl)c(=O)c1C#N | 10.9% |
| O=C(O)c1cccc(CN2C(=O)S/C(=C/c3cccc([N+](=O)[O-])c3)C2=O)c1 | 3.75% |
| CC(=O)Nc1ccccc1-c1nc2ccc(C(=O)N3CCN(c4ccccc4)CC3)cc2[nH]c1=O | 28% (active) |
| CC1(C)Nc2ccccc2C(=O)N1NS(=O)(=O)c1ccccc1 | 2.35% |
| COC(=O)CP(=O)(c1ccccc1)c1ccccc1 | 6.71% |
| CC1CCC(NC(=O)C2CCN(S(=O)(=O)c3ccc4nc5c(c(C(=O)O)c4c3)CC(C)CC5)CC2)CC1 (stereo not drawn) | 7.59% |
| N#CC(C#N)=C1C=CC=CN1/C(=C\c1ccco1)C(=O)c1ccc(-c2ccccc2)cc1 | 18.3% |
| Cc1cc(=O)oc2cc3c(cc12)OCCO3 | 9.01% |
| CCc1nnc(NS(=O)(=O)c2ccc(NC(=O)/C=C/c3ccc(F)cc3)cc2)s1 | 3.37% |
| O=C(CCn1c(=O)oc2ccccc21)Nc1ccc2c(c1)OCCO2 | -5.19% |
| CP(C)(=O)CCP(=O)(c1ccccc1)c1ccccc1 | 2.48% |
| CN1C(=O)S/C(=C\c2ccccc2OCc2ccc(C(=O)O)cc2)C1=O | 18.7% |
| N#Cc1cc2c(nc1SCc1ccccc1)CCC2 | -3.56% |
| Cc1c(O)ccc2c3c(c(=O)oc12)CCCC3 | 20.9% |

| SMILES | inhibition |
| --- | --- |
| O=Cc1c(OCc2ccccc2)ccc2ccccc12 | 16.3% |
| COc1ccc2[nH]c(=O)c(CN(Cc3nnnn3Cc3ccco3)C3CCCCC3)cc2c1 | 16% |
| Cc1ccc(NC(=O)CSc2nnc(-c3ccco3)c(-c3ccco3)n2)cc1 | 25% (active) |
| Cc1cc([N+](=O)[O-])ccc1NC(=S)NC(=O)Cc1ccccc1 | 23.7% (active) |
| CCOc1cc(C2C3=C(CCCC3=O)N(C)C3=C2C(=O)CCC3)cc(Cl)c1O | 18.7% |
| O=C(N/N=C/c1cccc(O)c1)c1ccc(NC(=O)c2cccc([N+](=O)[O-])c2)cc1 | 3.44% |
| COc1ccc(-c2nc(SCC(=O)NCc3ccco3)c(-c3ccccc3)[nH]2)cc1OC | 8.46% |
| COc1cc(NC(=O)Cc2cccs2)ccc1-n1cnnn1 | 4.02% |
| Cc1ccc2nc(N3C(=O)C(O)=C(C(=O)c4ccco4)C3c3cccs3)sc2c1 (stereo not drawn) | 27.4% (active) |
| O=C(CCCn1ncn2c(cc3occc32)c1=O)N1CCc2ccccc2C1 | 2.44% |
| CCOc1ccc(-c2nnc3ccc(SCC(=O)Nc4nc5ccccc5s4)nn23)cc1 | -0.15% |
| CNC(=S)N/N=C/c1ccc(-c2ccc(Cl)c([N+](=O)[O-])c2)o1 | 3.04% |
| CN1CCN(C(=O)c2cc(Cl)ccc2Cl)CC1 | 8.9% |
| C=CCNC(=O)/C(C#N)=C\c1cc(Cl)c(O)c(OCC)c1 | 1.82% |
| COCCCNC(=O)c1cccc(OC)c1OC | 3.12% |
| CC(=O)Nc1cccc(NS(=O)(=O)c2ccccc2[N+](=O)[O-])c1 | -4.08% |
| O=C(O)C1C2C=CC(C2)C1C(=O)NCc1ccccn1 (stereo not drawn) | -0.69% |
| CCN(CC)c1ccc(/C=C2/C(=O)N(c3ccc([N+](=O)[O-])cc3)N=C2N2CCOCC2)cc1 | -6.76% |
| CC(=O)CSc1nc(-c2cccs2)c(C#N)c(=O)[nH]1 | 7.78% |
| C=CCC(=O)N1CCCC(CCC(=O)NCc2ccccc2F)C1 (stereo not drawn) | 9.17% |
| CCN1C(=O)/C(=C2\SC(=S)N(CC3CCCO3)C2=O)c2ccccc21 (stereo not drawn) | 2.68% |
